Bioassay records (PubChem)
In the library only some 6.3% were active in any assay of this set; here they are far more common.
Mdm2 MdmX PPI: human Mdm2/MdmX binding inhibition | O15151+Q00987 | SaOS-2 split-luciferase Mdm2/MdmX complementation, luminescence | inhibition, % at 8 µM | 3% of 330,000 active;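 active = inhibition of at least 50% at 8 µM in the primary screen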
Target sequence (O15151 whole entry, looked up): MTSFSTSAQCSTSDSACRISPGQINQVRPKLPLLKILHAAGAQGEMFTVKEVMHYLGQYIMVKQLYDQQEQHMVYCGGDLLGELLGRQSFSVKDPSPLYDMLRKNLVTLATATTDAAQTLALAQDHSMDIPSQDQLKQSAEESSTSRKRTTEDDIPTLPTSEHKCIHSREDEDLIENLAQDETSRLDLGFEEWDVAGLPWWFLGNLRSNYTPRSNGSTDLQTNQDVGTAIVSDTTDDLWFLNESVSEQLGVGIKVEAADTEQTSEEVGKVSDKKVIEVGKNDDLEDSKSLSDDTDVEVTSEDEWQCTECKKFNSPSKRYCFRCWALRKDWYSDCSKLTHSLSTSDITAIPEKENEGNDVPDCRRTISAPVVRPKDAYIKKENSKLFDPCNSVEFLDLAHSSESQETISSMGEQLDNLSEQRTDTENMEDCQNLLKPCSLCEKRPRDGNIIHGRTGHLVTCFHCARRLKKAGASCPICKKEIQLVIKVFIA
Target sequence (Q00987 whole entry, looked up): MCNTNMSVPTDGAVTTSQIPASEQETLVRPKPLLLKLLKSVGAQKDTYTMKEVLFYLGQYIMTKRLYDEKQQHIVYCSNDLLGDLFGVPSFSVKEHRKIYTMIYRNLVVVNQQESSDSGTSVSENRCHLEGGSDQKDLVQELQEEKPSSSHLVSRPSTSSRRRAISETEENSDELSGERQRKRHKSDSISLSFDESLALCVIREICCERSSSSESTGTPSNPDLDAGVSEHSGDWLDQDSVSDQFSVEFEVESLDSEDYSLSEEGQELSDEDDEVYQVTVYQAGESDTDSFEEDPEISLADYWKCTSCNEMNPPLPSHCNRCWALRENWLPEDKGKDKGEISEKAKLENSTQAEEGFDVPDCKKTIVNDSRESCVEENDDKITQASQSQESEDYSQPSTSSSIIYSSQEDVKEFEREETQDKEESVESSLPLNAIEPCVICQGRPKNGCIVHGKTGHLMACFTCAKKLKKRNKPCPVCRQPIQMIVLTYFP
tim10-1 inh: growth inhibitors of tim10-1 mutant yeast | S. cerevisiae tim10-1 ts strain growth, BacTiter-Glo, 24 h | inhibition, % at 20 µM | 2.2% of 330,000 active | AID 463190;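 active = inhibition of at least 40%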;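 also: mutant grown at 25 °C; 0% = DMSO wells with yeast and 100% = wells holding no yeast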
tim23-1 inh: growth inhibitors of tim23-1 mutant yeast. S. cerevisiae tim23-1 growth, BacTiter-Glo luminescence, 24 h. inhibition, % at 20 µM. 1.3% of 330,000 active;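 active = growth inhibition of the mutant yeast at or above 50%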;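 also: temperature-sensitive mutant grown at 25 °C; plate controls were DMSO-treated mutant yeast for no effect and medium wells lacking yeast for full effect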
MPTP block: blocks calcium-induced mitochondrial swelling; isolated mouse mitochondria, Ca2+ swelling absorbance, 30 min; 1.4% of 360,000 active; inhibition, % at 10 µM; AID 602449;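 active = inhibition of 50% or more, scaled per plate between neutral and stimulator controls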;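 also: 0% = DMSO wells given calcium and 100% = 1 mM EGTA wells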
TIM10 inh: inhibits growth of TIM10 yeast strain. S. cerevisiae TIM10 strain growth, BacTiter-Glo luminescence, 24 h. inhibition, % at 10 µM. 1.4% of 330,000 active;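 active = inhibition of 40% or more at the single tested concentration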;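 also: wild-type TIM10 isogenic control strain grown at permissive 25 °C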
MPTP counter: mitochondrial membrane potential, counter-screen; shares compounds with MPTP block; isolated mitochondria, Rhodamine 123 fluorescence; inhibition, % at 10 µM; 78% of 5,000 active; AID 624504; in the data active = inhibition above about 22%;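 also: 0% = DMSO vehicle and 100% = positive control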
MPTP abs DR: MPTP inhibition, dose response swelling confirmation; IC50, µM; AID 651561; 58% of 780 active; isolated mitochondria swelling, absorbance; shares compounds with MPTP block; in the data active = IC50 below about 20 µM
MPTP cs DR: active in counter-screen for permeability transition pore inhibitors. shares compounds with MPTP block. isolated mitochondria counterscreen, fluorescence read-out. IC50, µM. 49% of 780 active; in the data active = IC50 below about 80 µM
Active calls of the source: *; i = inactive; x = no result given.

SMILES	Mdm2 MdmX PPI	tim10-1 inh	tim23-1 inh	MPTP block	TIM10 inh	MPTP counter	others
COc1ccc(/C=C/C(=O)OCC(=O)N2c3ccccc3CC2C)c(OC)c1 (configuration not stated)	x	x	x	0.1	x	x
N#C/C(=C(/O)C(Cl)c1ccccc1)c1nc2ccccc2s1 (configuration not stated)	-26.3	-1.3	37.1	55.4*	24.2	73.5*
COc1ccc(N2CCN(c3ncnc4c3[nH]c3ccccc34)CC2)cc1	16.4	9.8	14.3	79.1*	22.4	106.5*
O=C(Nc1ccccc1)Nc1ccccc1NS(=O)(=O)c1cccs1	2.4	5.2	7.2	61.1*	1.3	64.7*
CCc1c(C)nc2ncnn2c1NCCc1ccc(OC)cc1	29.6	10.7	-6.2	51.4*	2.8	65.1*
COc1ccc(C(=O)Nc2nccs2)cc1[N+](=O)[O-]	-2.9	2.8	-9.3	-0.9	20.1	x
CCCC(=O)N1CCC1(C)C(=O)Nc1cccc(OC(C)C)c1 (configuration not stated)	x	x	x	0.9	x	x
Cc1cccc(S(=O)(=O)Nc2nc3ccccc3nc2Nc2ccc3c(c2)OCO3)c1	14.2	10.5	12.0	96.6*	11.6	64.7*
Cc1cc2sc(NC(=O)c3ccco3)nc2cc1Cl	0.2	21.1	20.0	0.5	17.9	x
O=C(Cc1ccccc1[N+](=O)[O-])NCc1ccc(Cl)cc1	-61.9	9.5	-12.2	-3.4	2.9	x
CC1(O)CC(c2ccc(Cl)cc2)=NN1C(=O)c1ccc([N+](=O)[O-])cc1 (configuration not stated)	32.3	5.8	24.3	73.2*	-33.8	80.9*
C[C@@H](O)CNC(=O)c1[nH]cnc1C(=O)Nc1ccc(CNC(=O)OC(C)(C)C)cc1	x	x	x	0.5	x	x
O=C(OC1CC2CC1[C@H]1CCCCN1C2=O)N1CCN(C(=O)c2ccccc2)CC1 (some centres not stated)	x	x	x	0.3	x	x
Cc1nc2nc(C)n(CCN3CCOCC3)c(=O)c2c(-c2cccc([N+](=O)[O-])c2)c1C(=O)CCCCCCCCCCN1CCC(c2ccccc2)(c2ccccc2)CC1	x	x	x	59.4*	x	107.2*
COc1ccc(S(=O)(=O)NNC(=O)C2Cc3c(ccc4ccccc34)O2)cc1 (configuration not stated)	11.8	15.8	10.0	80.0*	14.5	54.5*
N#C/C(=C(/O)c1ccco1)c1nc2ccccc2s1	-5.6	19.1	12.3	5.2	1.6	x
CCOc1cc(C)c(-c2onc(C(F)(F)F)c2-c2csc(C)n2)c(O)c1	-4.7	31.8	34.3	70.5*	16.7	82.6*
COc1ccc(NC(=O)C23CC4CC(C2)CC(c2ccc(C)cc2)(C4)C3)cc1	-7.3	11.5	14.3	60.0*	28.6	20.7*
O=C(Nc1ccc(F)cc1F)Nc1csc2ccccc12	14.0	22.2	13.7	83.2*	11.1	85.3*
Cc1ccc(N(CC(=O)Nc2cc(C)cc(C)c2)S(=O)(=O)c2c(C)noc2C)cc1	32.3	36.1	27.8	2.1	29.2	x
O=c1[nH]nc(Cc2ccc(-c3cccc(Cl)c3)o2)c2ccccc12	2.2	5.5	3.7	83.6*	10.1	83.1*
O=C(Cn1nc(-c2ccccc2)ccc1=O)Nc1ccc(-n2cnnn2)cc1	31.5	-7.5	-35.0	-0.4	-21.9	x
Nc1c2c(nc3ccc(Br)cc13)N(c1ccccc1)CC2	-4.1	28.6	21.3	9.2	18.1	x
COc1ccc(C(=O)c2cc([N+](=O)[O-])ccc2N2CCN(C)CC2)cc1	48.7	23.1	7.1	-0.5	5.1	x
Cc1ccc(S(=O)(=O)N2[C@@H](c3cccc(Cl)c3)C(C(=O)OC(C)(C)C)=CC[C@H]2c2cccc(Cl)c2)cc1	x	x	x	1.4	x	x
SMILES	Mdm2 MdmX PPI	tim10-1 inh	tim23-1 inh	MPTP block	TIM10 inh	MPTP counter	others
Cc1cc2c(cc1C)-n1nnnc1C(N1CCN(C(=O)OCc3ccccc3)CC1)C(=O)N2 (configuration not stated)	x	x	x	0.5	x	x
COc1ccc(CC(=O)Nc2cccc3c2CCCC3)cc1	13.9	-11.2	10.9	0.3	-24.1	x
CCCCCc1cc(O)c2c(C)cc(=O)oc2c1	35.7	19.4	22.1	86.2*	14.7	79.4*
Cc1cc(N/N=C/c2ccc(N(C)C)cc2)c2ccccc2n1	4.6	13.7	27.1	-0.8	3.7	x
COc1cc(-c2coc3c(C(=O)NCc4cccc(Cl)c4)cccc23)ccc1O	x	x	x	1.2	x	x
CCOC(=O)c1sc(NC(=O)CSc2n[nH]c(-c3ccc(Cl)cc3Cl)n2)c(C#N)c1C	21.4	15.6	-22.0	83.3*	0.4	82.8*
O=C(Nc1ccccc1)C1Cc2c(-c3ccco3)ccnc2O1 (configuration not stated)	x	x	x	0.2	x	x
Cc1ccc(-c2nnc(SCC(N)=O)nc2-c2ccc(C)cc2)cc1	19.1	8.7	28.4	-0.6	17.7	x
CCN1CCN(c2ncc(C(=O)Nc3c(F)cc(F)cc3Br)c3ccccc23)CC1	14.6	13.1	8.3	69.8*	7.6	-6.2	MPTP abs DR=7.91*;MPTP cs DR=>80
CCCS(=O)(=O)NC(=O)C1(C)CCCN(C(=O)c2ccc(C(=O)OC)cc2)C1 (configuration not stated)	x	x	x	-0.9	x	x
Fc1ccc(CCNC(=S)Nc2ccc(F)cc2)cc1	-24.5	20.7	10.2	50.2*	16.8	93.0*
Cc1cc(C)nc(SCC(=O)N/N=C\C(Br)=C\c2ccccc2)n1	-1.1	11.4	3.7	70.6*	13.2	65.8*
Cc1ccc2c(c1)nnn2C1CCN(S(=O)(=O)c2ccc(C(=O)N3CC(C)CC(C)C3)cc2)CC1 (configuration not stated)	47.8	10.8	17.1	56.4*	-2.3	40.0*
COc1ccc(CCNCc2ccc(OCc3ccccc3)cc2)cc1	-3.8	-49.4	-105.6	98.5*	-45.6	-1.6	MPTP abs DR=4.4*;MPTP cs DR=27.5*
CCSc1nsc(NC(=O)Nc2cccc(OC)c2)n1	31.3	16.5	26.4	84.1*	-3.8	85.4*
O=C(Nc1nnc([C@@H]2C[C@H](O)[C@@H](CO)O2)s1)Nc1cccc(Cl)c1Cl	x	x	x	0.7	x	x
COc1cc(NC(=O)c2ccc(-c3cnn(C)c3)c3ccoc23)cc(OC)c1OC	x	x	x	2.3	x	x
CCOC(=O)c1c(NC(=O)c2ccno2)c2cc([N+](=O)[O-])ccc2n1C	20.3	8.4	12.6	1.4	11.6	x
Cc1ccc(/C=C\c2nccc3c2[nH]c2ccccc23)cc1	23.7	-3.9	26.1	74.7*	35.5	61.5*
CN(C)S(=O)(=O)c1ccc(Cl)c(NC(=O)CN2CCCCCC2)c1	-7.5	10.4	14.5	0.0	-10.3	x
CC(=O)N1C[C@@H](CO)[C@@H](N(C)C(=O)C2CCCCC2)C[C@H]1c1ccccc1	x	x	x	-0.1	x	x
O=c1cc(CO)oc(C(Nc2ccccn2)c2ccc(C(F)(F)F)cc2)c1O (configuration not stated)	7.4	10.8	-17.9	68.4*	7.5	-13.6	MPTP abs DR=11.3*;MPTP cs DR=>80
CCOC(=O)c1ccc(NC(=O)Nc2ccc(F)cc2)cc1	-5.7	-23.6	2.8	97.1*	-15.3	84.9*
